PubChem BioAssay (Tox21)
Records with an inconclusive call do not appear. Activity calls are given as the source filed them. Unless noted, the call rests on the fitted dose curve; in most records, active means well fitted curve in the direction sought with a large enough effect in the repeat runs; inconclusive means weak or mixed curves; inactive means no such curve, though single readings can be large; an effect the other way counts as inactive or inconclusive.

What was measured:
[1] = qHTS assay to identify small molecule antagonists of the estrogen receptor alpha (ER-alpha) signaling pathway using the BG1 cell line in the presence of 0.1 nM 17-beta-estradiol - cell viability counter screen (AID 1259241); further: nearly all actives have a fitted effect of over 40% in size
Method in brief: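 CellTiter-Fluor read (30 min, 37C) on ER-alpha/ERE-luc VM7Luc4E2 cells; 22 hr compound treatment; agonist 0.1 nM E2 final; same-well multiplex.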

[2] = qHTS assay to identify small molecule antagonists of the androgen receptor (AR) signaling pathway using the MDA cell line in the presence of 0.5 nM R1881 - cell viability counter screen (AID 1259242); further: nearly all actives have a fitted effect of over 45% in size
Method in brief: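 Cells seeded at 3,000/well and allowed 5 hr at 37C, 0% CO2 before compound transfer and R1881 (0.5 nM final) addition; 16 hr later, live-cell protease fluorescence indicated cytotoxicity.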

[3] = qHTS assay to identify small molecule phospholipidosis (PLD) inducers (AID 1259344; active means well fitted curve in the direction sought with a large enough effect; an effect the other way counts as inactive or inconclusive)
Method in brief: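 Phospholipid accumulation was scored by imaging: fixed, Hoechst-counterstained HepG2 cells stained with LipidTOX Red after 24 h compound exposure at 37 C. Read-outs were pit count and pit intensity per well or per cell, with amiodarone and DMSO controls.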

[4] = qHTS assay to identify small molecule HDAC inhibitors - cell viability counter screen (AID 1259365); further: series mostly up to about 92 µM; nearly all actives have a fitted effect of over 50% in size
Method in brief: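 To flag cytotoxic hits, 1,500 wild-type HCT-116 cells per well, plated the day before, receive test compounds for 2hr at 37 C before CellTiter-Glo reagent and a luminescence read.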

[5] = qHTS assay to identify small molecule antagonists of the sonic hedgehog signaling (Shh) pathway - cell viability counter screen (AID 1259367); further: nearly all actives have a fitted effect of over 55% in size
Method in brief: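 Viability was read by CellTiter-Fluor fluorescence in the same wells, reagent added 23 hr into compound treatment and incubated 1 hr at 37C. The 3T3 Gli1-Luc reporter cells (2,000/well) received conditioned medium after compound and ran 24 hr.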

[6] = qHTS assay to identify small molecule agonists of the sonic hedgehog signaling (Shh) pathway (AID 1259368; calls by dose curve;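 further: NIH/3T3-derived 3T3Gli1-Luc cells carrying a stable Gli1-driven firefly luciferase reporter; series mostly up to about 92 µM; nearly all actives have a fitted effect of over 15% in size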)
Method in brief: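 Following a 24 hr incubation with DMSO-dissolved compounds at 37 C, 5% CO2, Gli1-Luc NIH/3T3-derived cells received luciferase reagent for 30 min at room temperature prior to luminescence measurement.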

[7] = target: Estrogen receptor beta (Homo sapiens) (UniProt Q92731); assay: qHTS assay to identify small molecule agonists of the estrogen receptor beta (ER-beta) signaling pathway (AID 1259377; active means well fitted activation curve with a large enough effect in the signal ratio in the repeat runs, not every such curve was filed as active; the % refers to the signal ratio)
Estrogen receptor beta (Homo sapiens), sequence (Q92731 whole entry, looked up): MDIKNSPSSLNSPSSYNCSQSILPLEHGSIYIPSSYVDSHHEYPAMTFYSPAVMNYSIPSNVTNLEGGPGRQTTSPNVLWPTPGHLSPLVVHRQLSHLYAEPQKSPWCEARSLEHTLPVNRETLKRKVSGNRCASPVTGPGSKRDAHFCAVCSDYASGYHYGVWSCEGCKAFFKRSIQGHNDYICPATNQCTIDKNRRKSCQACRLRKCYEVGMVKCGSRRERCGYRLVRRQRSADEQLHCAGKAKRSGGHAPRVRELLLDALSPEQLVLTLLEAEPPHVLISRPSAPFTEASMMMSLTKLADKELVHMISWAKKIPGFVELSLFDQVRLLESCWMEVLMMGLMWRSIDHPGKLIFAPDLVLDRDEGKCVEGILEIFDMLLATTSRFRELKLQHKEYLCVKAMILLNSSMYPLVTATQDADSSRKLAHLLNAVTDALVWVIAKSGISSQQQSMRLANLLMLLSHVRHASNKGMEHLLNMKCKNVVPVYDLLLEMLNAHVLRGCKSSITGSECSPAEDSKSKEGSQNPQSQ
Method in brief: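 Screening used GripTite ER-beta-UAS-bla cells held in 2% charcoal-stripped FBS medium. After overnight (16 hr) compound incubation at 37C, beta-lactamase activity was detected with a FRET substrate by fluorescence.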

[8] = target: Estrogen receptor beta (Homo sapiens) (UniProt Q92731); assay: qHTS assay to identify small molecule antagonists of the estrogen receptor beta (ER-beta) signaling pathway (AID 1259378; active means well fitted inhibition curve with a large enough effect in the signal ratio in the repeat runs, not every such curve was filed as active; the % refers to the signal ratio)
Method in brief: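 Antagonist mode: compounds added to beta-lactamase reporter HEK293T ER-beta-UAS cells stimulated with E2 (1nM final), 16 hr at 37C. LiveBLAzer B/G FRET substrate, 2 hours room temperature, fluorescence read-out.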

[9] = qHTS assay to identify small molecule agonists of the androgen receptor (AR) signaling pathway in the presence of an antagonist - cell viability counter screen (AID 1259379); further: nearly all actives have a fitted effect of over 25% in size; further: potency means the concentration at half of the fitted maximal effect
Method in brief: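 Each compound was tested at 15 concentrations on MDA-kb2 cells in the presence of 3.0uM nilutamide. Viability was measured by CellTiter-Fluor fluorescence after a 16 hr incubation at 37C in a CO2-free atmosphere.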

[10] = qHTS assay to identify small molecule antagonists of the estrogen receptor beta (ER-beta) signaling pathway - cell viability counter screen (AID 1259382);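 further: HEK293T cells carrying ER-beta-UAS-bla reporter stimulated with estradiol; series mostly up to about 92 µM; nearly all actives have a fitted effect of over 55% in size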
Method in brief: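 CellTiter-Glo ATP luminescence measured after the LiveBLAzer read in the same wells; ER-beta-UAS-bla HEK293T cells, 16 hr compound treatment with 1nM 17-beta-estradiol agonist at 37C, 5% CO2.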

[11] = target: Estrogen receptor (Homo sapiens) (UniProt P03372); assay: qHTS assay to identify small molecule agonists of the estrogen receptor alpha (ER-alpha) signaling pathway in the presence of an antagonist (AID 1259383; calls by dose curve; further: top concentration of the series differs between compounds; nearly all actives have a fitted effect of over 15% in size)
Estrogen receptor (Homo sapiens), sequence (P03372 whole entry, looked up): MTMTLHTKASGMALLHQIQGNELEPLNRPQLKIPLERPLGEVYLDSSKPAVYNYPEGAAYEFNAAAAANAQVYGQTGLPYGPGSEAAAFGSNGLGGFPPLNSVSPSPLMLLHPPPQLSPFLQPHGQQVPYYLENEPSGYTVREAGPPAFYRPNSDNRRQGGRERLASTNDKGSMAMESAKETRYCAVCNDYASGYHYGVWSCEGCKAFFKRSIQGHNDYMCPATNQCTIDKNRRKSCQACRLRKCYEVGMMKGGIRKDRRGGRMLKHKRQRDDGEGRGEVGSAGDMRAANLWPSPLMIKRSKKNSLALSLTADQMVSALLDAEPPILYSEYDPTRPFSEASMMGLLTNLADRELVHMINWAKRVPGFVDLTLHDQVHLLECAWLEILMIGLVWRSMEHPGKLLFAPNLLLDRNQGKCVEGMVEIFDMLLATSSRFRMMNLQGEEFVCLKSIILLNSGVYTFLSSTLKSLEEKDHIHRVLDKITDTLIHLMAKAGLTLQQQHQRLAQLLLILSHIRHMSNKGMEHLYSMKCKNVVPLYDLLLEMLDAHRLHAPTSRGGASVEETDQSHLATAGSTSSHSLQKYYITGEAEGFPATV
Method in brief: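 Luminescent ERE-luciferase reporter, VM7Luc4E2 cells (endogenous ER-alpha); 10.0nM ICI-182,780 final; 15-point compound titration; 22hr at 37C; ONE-Glo, 30min RT.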

[12] = target: Estrogen receptor (Homo sapiens) (UniProt P03372); assay: qHTS assay to identify small molecule antagonists of the estrogen receptor alpha (ER-alpha) signaling pathway using the BG1 cell line in the presence of 0.1 nM 17-beta-estradiol (AID 1259244); further: nearly all actives have a fitted effect of over 50% in size
Method in brief: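 Luciferase signal from VM7Luc4E2 ERE-reporter cells, co-dosed with test compound and 0.1 nM final 17beta-estradiol for 22 h, read with ONE-Glo.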

[13] = qHTS assay to identify small molecule HDAC inhibitors (AID 1259364);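 further: wild-type HCT-116 cells with endogenous class I/II HDAC activity; top concentration of the series differs between compounds; nearly all actives have a fitted effect of over 45% in size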
Method in brief: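 HCT-116 wt cells, 1,500/well, overnight attach. Compounds (DMSO) 2 h, 37 °C. HDAC-Glo I/II, 30 min RT. Luminescence.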

[14] = qHTS assay to identify small molecule agonists of the sonic hedgehog signaling (Shh) pathway - cell viability counter screen (AID 1259366); further: nearly all actives have a fitted effect of over 50% in size; further: potency means the concentration at half of the fitted maximal effect
Method in brief: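 Fluorescence from CellTiter-Fluor reports live cells in this counter screen. NIH/3T3-derived Gli1-Luc reporter cells receive test compounds for 24hr at 37C; reagent goes in at 23hr.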

[15] = qHTS assay to identify small molecule antagonists of the sonic hedgehog signaling (Shh) pathway (AID 1259369; calls by dose curve; further: nearly all actives have a fitted effect of over 45% in size; further: potency means the concentration at half of the fitted maximal effect)
Method in brief: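 Read-out is luminescence from a firefly luciferase gene controlled by the Gli1 response element, in 3T3Gli1-Luc cells pre-incubated 4hr then exposed to compounds and conditioned medium for 24hr.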

[16] = qHTS assay to identify small molecule agonists of the estrogen receptor beta (ER-beta) signaling pathway - cell viability counter screen (AID 1259380); further: nearly all actives have a fitted effect of over 30% in size; further: potency means the concentration at half of the fitted maximal effect
Method in brief: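 Compounds dissolved in DMSO were pin-transferred onto ER-beta-UAS-bla HEK293T cells that had settled 6 hr, and exposure ran 16 hr at 37C. Following the reporter read, CellTiter-Glo luminescence after 30 min at room temperature indicated cytotoxicity.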

[17] = qHTS assay to identify small molecule agonists or antagonists of the thyroid stimulating hormone receptor (TSHR) signaling pathway - wild type cell line counter screen (AID 1259384; calls by dose curve)
Method in brief: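 Counter screen in untransfected Hek293: compounds (15-point titration, triplicate) plus phosphodiesterase inhibitor Ro20-1724 added after 18 h plating; 30 min RT. Intracellular cAMP via competitive d2/cryptate immunoassay, 1 h incubation.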

[18] = target: Androgen receptor (Homo sapiens) (UniProt P10275); assay: qHTS assay to identify small molecule antagonists of the androgen receptor (AR) signaling pathway using the MDA cell line in the presence of 0.5 nM R1881 (AID 1259243); further: nearly all actives have a fitted effect of over 50% in size
Androgen receptor (Homo sapiens), sequence (P10275 whole entry, looked up): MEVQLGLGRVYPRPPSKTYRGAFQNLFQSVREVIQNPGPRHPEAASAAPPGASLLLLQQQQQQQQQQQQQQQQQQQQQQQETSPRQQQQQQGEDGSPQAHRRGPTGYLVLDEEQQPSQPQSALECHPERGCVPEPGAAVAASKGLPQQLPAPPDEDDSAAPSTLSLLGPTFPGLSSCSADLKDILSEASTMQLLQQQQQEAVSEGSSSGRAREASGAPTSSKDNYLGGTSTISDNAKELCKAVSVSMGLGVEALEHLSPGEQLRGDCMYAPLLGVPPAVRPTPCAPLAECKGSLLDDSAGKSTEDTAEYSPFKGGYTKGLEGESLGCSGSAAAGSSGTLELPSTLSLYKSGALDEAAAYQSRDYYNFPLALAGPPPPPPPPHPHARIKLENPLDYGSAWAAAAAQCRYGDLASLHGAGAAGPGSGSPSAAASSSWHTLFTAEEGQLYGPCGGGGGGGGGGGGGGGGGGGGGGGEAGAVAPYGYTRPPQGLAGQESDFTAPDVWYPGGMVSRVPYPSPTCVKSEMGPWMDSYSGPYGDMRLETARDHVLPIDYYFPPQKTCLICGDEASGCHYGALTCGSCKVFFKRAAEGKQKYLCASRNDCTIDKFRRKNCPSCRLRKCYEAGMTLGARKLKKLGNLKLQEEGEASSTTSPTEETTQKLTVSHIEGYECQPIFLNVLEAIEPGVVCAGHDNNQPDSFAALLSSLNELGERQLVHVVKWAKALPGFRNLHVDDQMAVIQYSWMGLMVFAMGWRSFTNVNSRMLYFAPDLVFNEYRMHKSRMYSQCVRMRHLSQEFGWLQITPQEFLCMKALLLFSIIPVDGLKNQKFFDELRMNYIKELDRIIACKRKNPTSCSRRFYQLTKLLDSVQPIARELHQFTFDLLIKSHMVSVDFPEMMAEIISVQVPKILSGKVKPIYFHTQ
Method in brief: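 Luminescence from an AR/GR-responsive MMTV-luciferase construct in MDA-kb2 breast carcinoma cells, read 30 min after ONE-Glo, following 16 hr co-treatment with compounds and 0.5 nM R1881.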

[19] = target: Androgen receptor (Homo sapiens) (UniProt P10275); assay: qHTS assay to identify small molecule agonists of the androgen receptor (AR) signaling pathway in the presence of an antagonist (AID 1259381; calls by dose curve; further: nearly all actives have a fitted effect of over 15% in size)
Method in brief: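 Plated MDA-kb2 cells (3,000/well) were pre-incubated 5hr, given nilutamide (3.0uM final) or buffer, then dosed with compounds in DMSO at 15 concentrations. Luciferase activity was quantified by luminescence after 16hr at 37C.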

Measured: Potency

O=S(=O)(c1cccc2cnccc12)N1CCCNCC1
not listed: [12] | [13] | [14] | [15] | [16] | [17] | [18] | [19]
inactive: all other assays above

CC(C)COC(=O)C(C)C
not listed: [3] | [18] | [19]
inactive: all other assays above

COc1cc(CCC(C)=O)ccc1O
not listed: [1] | [3] | [7] | [11] | [12]
inactive: all other assays above

CCCCCCCCCCCCCCCCCCOCC(O)CO (centres undefined)
not listed: [15] | [16] | [18] | [19]
inactive: all other assays above

Cc1c(F)cc2c(=O)c(C(=O)O)cn3c2c1CCC3C (centres undefined)
not listed: [1] | [3] | [7] | [8] | [14]
inactive: all other assays above

CC(=O)CCc1ccc(O)cc1
not listed: [3] | [7] | [18] | [19]
inactive: all other assays above

COc1cccc(OC)c1
not listed: [3] | [11] | [12] | [18] | [19]
inactive: all other assays above

CCCOc1ccccc1-c1nc2n[nH]nc2c(=O)[nH]1
not listed: [8] | [13] | [18] | [19]
inactive: all other assays above

CN(C)C(=O)C(CCN1CCC(O)(c2ccc(Cl)cc2)CC1)(c1ccccc1)c1ccccc1
inactive: [13] | [4] | [6] | [7]
active: [14] 16.8 µM | [9] 29.8 µM | [16] 26.6 µM

CCCC=O
not listed: [3] | [11] | [12] | [18] | [19]
inactive: all other assays above

C=CCOc1nc(OCC=C)nc(OCC=C)n1
not listed: [3] | [11] | [12] | [15] | [17] | [18] | [19]
inactive: all other assays above

CC/C=C\C#N
not listed: [3] | [11] | [13] | [14] | [15] | [18] | [19]
inactive: all other assays above

O=Cc1ccccc1[N+](=O)[O-]
not listed: [3] | [8] | [11] | [18] | [19]
inactive: all other assays above

CSc1nc(NC2CC2)nc(NC(C)(C)C)n1
inactive: [1] | [2] | [13] | [4] | [14] | [6] | [9] | [16] | [10]
active: [15] 1.54 µM

NC(=O)c1ncn([C@@H]2O[C@H](CO)[C@@H](O)[C@H]2O)c1O
not listed: [1] | [15] | [18] | [19]
inactive: all other assays above

CCCCCCCCC=O
not listed: [3] | [11] | [12] | [15] | [18] | [19]
inactive: all other assays above

C#CC(O)CCCCC (centres undefined)
inactive: [1] | [2] | [13] | [4] | [14] | [5] | [6] | [9] | [16] | [10]

CCCCCCCCCCCCCCCCCC(=O)OCCCCCCCCCCCCCC(C)C
not listed: [3] | [7] | [8] | [17] | [18] | [19]
inactive: all other assays above
